Results from article PMC13494018.
A number with no mark means an inactive call. The rule behind the calls is not given here.

Biological target: CD276, Q5ZPR3
Sequence (Q5ZPR3 whole entry): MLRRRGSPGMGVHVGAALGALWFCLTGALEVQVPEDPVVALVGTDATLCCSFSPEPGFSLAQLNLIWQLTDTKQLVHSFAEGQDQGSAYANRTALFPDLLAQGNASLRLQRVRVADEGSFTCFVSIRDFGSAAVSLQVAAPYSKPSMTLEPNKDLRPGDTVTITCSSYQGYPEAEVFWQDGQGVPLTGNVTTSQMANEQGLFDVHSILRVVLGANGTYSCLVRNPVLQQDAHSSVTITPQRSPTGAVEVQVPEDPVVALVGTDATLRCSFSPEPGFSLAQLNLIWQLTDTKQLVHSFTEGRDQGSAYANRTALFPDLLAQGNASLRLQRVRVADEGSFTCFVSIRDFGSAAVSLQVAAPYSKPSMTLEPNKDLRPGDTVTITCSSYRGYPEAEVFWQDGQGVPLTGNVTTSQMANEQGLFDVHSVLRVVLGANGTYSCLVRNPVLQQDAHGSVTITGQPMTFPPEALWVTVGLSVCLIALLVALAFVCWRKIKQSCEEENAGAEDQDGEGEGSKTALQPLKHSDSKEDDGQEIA

Binder | binding in a display sort
design_612_bdadb936-3f14-48ad-830f-718e38d81c30_198_dldesign_0_cycle1_af2pred (protein) DAAVAQGQKLRDAALAALAAATTLAQFNAAAQQGLAALAQITALIVAHPEAGPQLQKLAAEVLAAIEAARARALAA | not found
design_612_bdadb936-3f14-48ad-830f-718e38d81c30_247_dldesign_0_cycle1_af2pred (protein) GALGRSVARDTARAFLADPEKGKEMADIAAGVGATDAAAGRAALEELLRLAKEHPEVAEQLEAAAKKVAAAIKQAEAAAA | not found
design_612_bdadb936-3f14-48ad-830f-718e38d81c30_262_dldesign_0_cycle1_af2pred (protein) AKERVKELAKEIEKLAKEAPPEVAKHLKKAAEALKKGVEEGPGAMAEAVVTLAEAAAEAYKLDPEVGERLRRIAAEVARLAIEYQA | not found
design_612_bdadb936-3f14-48ad-830f-718e38d81c30_271_dldesign_0_cycle1_af2pred (protein) AARAEALAAEGEALIEQALSDATLSEEERKALLNQAAHKFVAAAGALVADRGPAAQAEITALLSKAVEAKALAEA | not found
design_612_bdadb936-3f14-48ad-830f-718e38d81c30_331_dldesign_0_cycle1_af2pred (protein) GKKAQAIALIDEATALLIAAQAADAETGAKLTAEAVKLLSEAIELAAELNGRAAGLIGRLLALGAAGTISPERLKELAAAAKAEIEAA | not found
design_612_bdadb936-3f14-48ad-830f-718e38d81c30_380_dldesign_0_cycle1_af2pred (protein) SQALQTQMLIANARNLAKNAEELLKKGDVEKAEKAVEALEKLAKIAGEASPEAGKEAGKLAEEARKKVEEFKK | not found
design_612_bdadb936-3f14-48ad-830f-718e38d81c30_501_dldesign_0_cycle1_af2pred (protein) DLLAKQKELSEKYERVAEIGEEARKLVGEEAAELSLKALTYYTKAMAAYAAGEATAAEAEKYEKKGEEYEKKLKELKEKELKK | not found
design_612_bdadb936-3f14-48ad-830f-718e38d81c30_557_dldesign_0_cycle1_af2pred (protein) MDQAVADRTAEALAKHAKRLLEEGLKLAKEGDLEEAKKKVEAAKQVAEVLKNLGSPKAAELGEKMLEEAKKALEEIKKR | not found
design_612_bdadb936-3f14-48ad-830f-718e38d81c30_608_dldesign_0_cycle1_af2pred (protein) AALVAQAAADLEAIGARYPALKPAADRALTLTPGLRLLAANTARNALPGSEEEIVEALRRMVEALEAEQARLDAA | not found
design_612_bdadb936-3f14-48ad-830f-718e38d81c30_642_dldesign_0_cycle1_af2pred (protein) MREEARALLERAREALARARALAEAGGDGGEAVSLMVEALEAASRALRLARELGDEELAEEAERLLAEIRRATAAITQAVIDRA | not found
design_612_bdadb936-3f14-48ad-830f-718e38d81c30_715_dldesign_0_cycle1_af2pred (protein) IEQLAALARASYRAVRVAAENLAAGRLTPEQLKAAAQLAEGTEKLAKETAAAYNADPATKEKAAEFEELARFAKEVRDAARAAL | not found
design_612_bdadb936-3f14-48ad-830f-718e38d81c30_773_dldesign_0_cycle1_af2pred (protein) SAAAEAQQRLNELLGRLTAATEAGAAVDPALASALAGKAFTELSKAHQYLLAGDVDAAQAELDKAEKLVKELEAAAAAAAAAAA | not found
design_612_bdadb936-3f14-48ad-830f-718e38d81c30_973_dldesign_0_cycle1_af2pred (protein) GAATALAILKANLAAQVKAAAAGVGAKAAAETAKVLADSAAGIAKADPAVAAEAEKLAAEAKAASKEFAAKAEAAAAA | not found
design_612_bdadb936-3f14-48ad-830f-718e38d81c30_1181_dldesign_0_cycle1_af2pred (protein) MMEEIKKLTEKGEELLKKGKELAKEGTAEAANKALAYYVEAAEYYEKALRLAKEAGAEEEFIKELEKKLQEAFANANAAAKAAIALTA | not found
design_612_bdadb936-3f14-48ad-830f-718e38d81c30_1207_dldesign_0_cycle1_af2pred (protein) GAELLAKKAQELYKKAEELAKKAPESVEAAKKAQEYAQQSIATVAELFEKFPEAPQELKASLARIAAQAAKYYLDAQKLIKAA | not found
design_612_bdadb936-3f14-48ad-830f-718e38d81c30_1230_dldesign_0_cycle1_af2pred (protein) AAAAAVATAAADAMYKQAKKQAEEAFKAAKENPEEGKKLAESALKNFELAATLYAQAGDEAKAKAVLEEGKEKYEEIMKKIKEAE | not found
design_612_bdadb936-3f14-48ad-830f-718e38d81c30_1240_dldesign_0_cycle1_af2pred (protein) GEEEERDERARELVEKGREEAEKYIAAGKVGEAAGVVVEKAAEAHRVAVSPEVKAEINRELAAQIRRIMEAIA | not found
design_612_bdadb936-3f14-48ad-830f-718e38d81c30_1324_dldesign_0_cycle1_af2pred (protein) AFAAAIAALTAAAAATTPALATQLNAVKTAVTNTAKNAQAAPPEVKAATAAKWAEIAQGAVDAALAAAAA | not found
design_612_bdadb936-3f14-48ad-830f-718e38d81c30_1410_dldesign_0_cycle1_af2pred (protein) MEEIRALAEEALATAEAELATMRAAQEAGDVGTAVDALRVLFRTANEAIRRLRELGGPEEYIERLEAARREAQAILAATARRAIAQA | binds (active)

Binder | binding in a display sort
design_612_bdadb936-3f14-48ad-830f-718e38d81c30_1687_dldesign_0_cycle1_af2pred (protein) MELVKRAREILERAERAETVEELRRVLAEAARLAGEAARAAIADPATAAAANEALAIALEAMRVATERARAAR | not found
design_612_bdadb936-3f14-48ad-830f-718e38d81c30_1696_dldesign_0_cycle1_af2pred (protein) SAEILAAQAKALELMKEAAKYNRKAGGKTAELALEAAKYATKAISYFATGEKKAEGEEEYKKAEEKLKEVKKKAA | not found
design_612_bdadb936-3f14-48ad-830f-718e38d81c30_1730_dldesign_0_cycle1_af2pred (protein) AAAAAVAKVKAAKEKAKELLEEARKLAKEDPEKAGEVLNKALTYVSKVAAQAAKDGPEAAAAAAKVLGEVLDEVAEIEKLRKEIAA | not found
design_612_bdadb936-3f14-48ad-830f-718e38d81c30_1747_dldesign_0_cycle1_af2pred (protein) SAADVAAATQKALKKQAEKLLELAKEAAAKDKEEAKKYAKAAKKLAELMVLAGEQAGTGAEAKKEAEKIKKEVEKVVKEA | not found
design_612_bdadb936-3f14-48ad-830f-718e38d81c30_1832_dldesign_0_cycle1_af2pred (protein) MEKAKELVKKIKELARKIKELAERLKADPSTAEQDLKEVNEALSEALELQKKVAEIGSPEDAEEANKELGKAQRAALEAHRAAAELA | not found
design_612_bdadb936-3f14-48ad-830f-718e38d81c30_1931_dldesign_0_cycle1_af2pred (protein) SMEELEKKREEAEKGLEEIKELAKKAAEGAKDPATAAATMAEALEKLEEYKETIELAKEVGEELAEKVRAAVNELLANVARAGAVAAA | not found
design_612_bdadb936-3f14-48ad-830f-718e38d81c30_1961_dldesign_0_cycle1_af2pred (protein) MERLEKIEKRIEEIEKVVEEAEKKVKEGTITGEDALRLNKALAEARRIAEEAAKLDPELAKRAQAVAERASRVLVEGNKLLVA | not found
design_612_bdadb936-3f14-48ad-830f-718e38d81c30_1983_dldesign_0_cycle1_af2pred (protein) EEKVREEAKEAIEKAKEAVEKLKEAAKADPRLAVAAKAATAALEKAKELLEENPESALKLAKTTLDLAEATLAAAA | not found
design_612_bdadb936-3f14-48ad-830f-718e38d81c30_2023_dldesign_0_cycle1_af2pred (protein) AEAETLGSLARGAISFLRTAAAYLRRKAAAAADPATAATLNAYADRLEALAEAAAKAVEEGKYEEAVALAEEGVALALEGAAAAA | not found
design_612_bdadb936-3f14-48ad-830f-718e38d81c30_2117_dldesign_0_cycle1_af2pred (protein) EEERAAAVNAAMQAIIALQQAGQALEASGDPAAKAKGKEAYAKAGEYQKLLKEYNDDVEKVKEIAKDAAAAAAEYAAAVKKAQAA | not found
design_612_bdadb936-3f14-48ad-830f-718e38d81c30_2140_dldesign_0_cycle1_af2pred (protein) DAAAAALAAAHIAKLNAIAKEGIEAAKKGDPEANAEKAVAKINAAASAAVKEMTALGANGSYITQVLQAAAEAIKKVREAAKKAK | not found
design_612_bdadb936-3f14-48ad-830f-718e38d81c30_2254_dldesign_0_cycle1_af2pred (protein) GAAEAEEAARREEAKKLAEEYLKKVEEAAKESTGKAVEVMVKGVKELLEIGDKETANALAQEATRIISAAVRA | not found
design_613_5efed0bc-64ba-423b-b3f9-a246574e49bb_35_dldesign_0_cycle1_af2pred (protein) DQARADALIAAVDAAVAAAEAALAEDPELGLAKGAEASALIVEALKASAELSPAERARLAAALNAATARLLKVQAAAREQLA | not found
design_613_5efed0bc-64ba-423b-b3f9-a246574e49bb_150_dldesign_0_cycle1_af2pred (protein) GEKEKAVKEAKEAAEETEKVAKEAIKAAKAAGNEAAAKMAEALAKNAKKALEEAKKGTLEEAKKNLKYIESNLKNAKLILEGQ | not found
design_613_5efed0bc-64ba-423b-b3f9-a246574e49bb_260_dldesign_0_cycle1_af2pred (protein) AAAVGEGSKLVIEGIKALAEAAQRVAFDPEIQAKLMAQAAKATRALVQGAADPATALELAKKALEEAKKAVKEAEKVLA | not found
design_613_5efed0bc-64ba-423b-b3f9-a246574e49bb_304_dldesign_0_cycle1_af2pred (protein) AEAAKAAAVALAAAMLALADALAKAGDFGTALAIATLGARIVDTVVGPEAGAAFQAQRDAVISSNARAAIAAA | not found
design_613_5efed0bc-64ba-423b-b3f9-a246574e49bb_341_dldesign_0_cycle1_af2pred (protein) SEMIEKIKELGEEAKKIGKEGLAGTPEEMLKAAEKLRELMKEISRLAAEAMKESPEVEEIALAGGEALSIAAEEIAKLQAAAAAA | not found
design_613_5efed0bc-64ba-423b-b3f9-a246574e49bb_395_dldesign_0_cycle1_af2pred (protein) SKTAEDGIKFIKELTEIAKAAAAAGQPKSVVETIRKTLEHATKVFAAAAAEDNPEYAEKVKKAGEEALKEADKAIAA | not found
design_613_5efed0bc-64ba-423b-b3f9-a246574e49bb_418_dldesign_0_cycle1_af2pred (protein) AGAEAAAHLNAAFASLSKGLISTDPAEAQKYFDEAKAHLDKARALAAKDPAVAAEVQAAVDKITDLLEGGKAAR | not found
